Screening data deposited in PubChem by National Center for Advancing Translational Sciences (NCATS).
DT40 TDP1 CPT = qHTS for Inhibitors of human tyrosyl-DNA phosphodiesterase 1 (TDP1): qHTS in cells in presence of CPT; chicken DT40 Tdp1-/-;hTDP1 cells + 20 nM CPT, ATP luminescence, 48 h; Potency, µM (titrated, usually from 46.2 µM), most hits filed as inhibitors; 420,000 compounds, 12% hits; AID 686979, 2013; also: nearly all actives have a fitted effect of over 55% in size
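Chicken DT40 Tdp1-/- cells complemented with human TDP1, 400 cells/well, exposed to compounds plus 20 nM camptothecin for at least 48 h at 37 C; viability read as ATP content by CellTiter-Glo luminescence.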
ELG1 DNA repair = qHTS screen for small molecules that inhibit ELG1-dependent DNA repair in human embryonic kidney (HEK293T) cells expressing luciferase-tagged ELG1. 330,000 compounds, 2.3% hits. Potency, µM (titrated, usually from 46.1 µM), usual class: inhibitors. HEK293T ELG1-luciferase reporter, luminescence, 16 h; DNA damage induced by 5-fluorouridine; also: nearly all actives have a fitted effect of over 55% in size
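Overnight (16 hr) co-exposure of 2,000 cells/well to 5-fluorouridine and compound at 37 °C preceded detection. Luciferase was quantified via ONE-Glo luminescence; loss of signal denotes inhibition.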
IL1B secr inh = qHTS for Inhibitors of Inflammasome Signaling: IL-1-beta AlphaLISA Primary Screen | THP-1 LPS/ATP IL-1B secretion, AlphaLISA, 16 h; active compounds read low | activity change, % at 57.5 µM | 360,000 compounds, 4.7% hits | AID 743279, 2014; in the data active = activity change below about -50%; inconclusive = mostly about -30% to -49%
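THP-1 cells pretreated 1 hr with compounds (up to 57.5 uM final), then stimulated with LPS (250 ng/mL final) plus ATP (1.25 mM final); secreted IL-1B measured by AlphaLISA after 16 hr, decreased signal indicating inhibition.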
DT40 TDP1 no CPT = qHTS for Inhibitors of human tyrosyl-DNA phosphodiesterase 1 (TDP1): qHTS in cells in absence of CPT; DT40 Tdp1-/- hTDP1 cells, no CPT, ATP luminescence, 48 h; Potency, µM (doses to about 46.2 µM), usual class: inhibitors; AID 686978, 2013; 420,000 compounds, 15% hits; also: nearly all actives have a fitted effect of over 55% in size
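Growth of hTDP1-complemented DT40 Tdp1-knockout cells is measured by ATP luminescence after at least 48 hr compound exposure at 37 °C, with DMSO substituting for the 20 nM CPT used in the parallel screen.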
HT1080 IDH1KD tx = qHTS for induction of synthetic lethality in tumor cells producing 2HG: qHTS for the HT-1080-IDH1KD cell line; Potency, µM (top dose mostly 46.1 µM), usual class: cytotoxic; HT-1080 IDH1 knockdown viability, ATP luminescence, 48 h; AID 686971, 2013; 360,000 compounds, 2% hits
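Using the IDH1-knockdown HT-1080 line run in the same batch and compound series as the NT line, viability after 48 h at 37 °C was determined by CellTiter-Glo luminescence and expressed as % activity.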
HT1080-NT tox = qHTS for induction of synthetic lethality in tumor cells producing 2HG: qHTS for the HT-1080-NT fibrosarcoma cell line; HT-1080-NT fibrosarcoma viability, CellTiter-Glo ATP luminescence, 48 h; Potency, µM (highest dose often 46.1 µM), usual class: cytotoxic; 360,000 compounds, 1.6% hits;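 also: NT is the 2HG producing partner of a matched IDH1 knockdown line; nearly all actives have a fitted effect of over 55% in size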
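Luminescent CellTiter-Glo readout after 48 hours of compound exposure at 37 degrees C defined viability of HT-1080-NT cells. Activity was normalized to DMSO wells and cell-free media wells; concentration-response curves were fitted and assigned curve classes.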
A number is an active result; 0 = inactive; ? = inconclusive; - = not tested or not shown; [ ] = another dose, or the depositor's remark. Sampled rows, rich in hits. Any-hit rate of the full collection: about 19%. Unless noted, calls follow the shape of the dose curve; as a rule, active = well fitted curve in the direction sought with a large enough effect; inconclusive = small, poorly fitted or top-dose-only effect, or another doubt; inactive = no such curve, though single readings can be large; an effect the other way counts as inactive or inconclusive.

SMILES	DT40 TDP1 CPT	ELG1 DNA repair	IL1B secr inh	DT40 TDP1 no CPT	HT1080 IDH1KD tx	HT1080-NT tox
Cc1nc2cnc(N(C)C)nc2n(C)c1=O	0	-	-	0	-	-
CC(=O)Nc1ccc(NC2=C/C(=N/S(=O)(=O)c3cccs3)c3ccccc3C2=O)cc1	13µM	1.6µM	-95	10µM	9.2µM	16µM
CCn1cc2nc(SCc3ccccc3Cl)n(Cc3ccc(OC)cc3)c(=O)c2n1	25.9µM	-	-	14.6µM	-	-
CCNC(=O)c1cc2c(c(-c3cccc(-c4ccccc4F)c3)n1)[C@@H](CCO)N(C(=O)CC1CC1)C2	21µM	-	0	?	?	?
Nc1c(C(=O)Nc2ccccc2)sc2nc(-c3ccco3)ccc12	23µM	0	0	18µM	?	0
COc1ccc(C[C@H]2CN3C(=NC[C@@H]3Cc3ccc(O)cc3)N2CCNC(=O)c2ccc(C)c(Br)c2)cc1	13µM	0	0	13µM	?	?
O=C(CCC1CCCC1)Nc1cc(Cl)ccc1N1CCOCC1	?	0	-56.5	?	0	0
Cc1c(C(=O)N2CCN(C(C)C)CC2)sc2ncnc(NCc3ccco3)c12	0[9.04 µM]	-	-	0	-	-
CC1CCN(CCCNC(=O)c2n[nH]c(=O)c3ccccc23)CC1	?	0	0	0	0	0
COc1ccc(C)cc1S(=O)(=O)N(CC(=O)Nc1cccc([N+](=O)[O-])c1)c1ccccc1	15µM	?	0	21µM	0	0
O=C(O)CN1C(=O)/C(=C\c2ccccc2OCc2ccccc2)SC1=S	0	-	0	0	0	0
O=C(Nc1cccc(S(=O)(=O)N2CCOCC2)c1)c1ccc2c(=O)n3c(nc2c1)CCCCC3	13µM	12µM	-86	10µM	0	?
Cc1ccc2nsnc2c1NC(=O)CCl	?	0	0	21µM	?	?
COC(=O)c1cc(C)[nH]c2c(C)cc3nc4ccccc4c3c12	?	18µM	-98	?	?	?
Cc1cccc(N2C(=O)/C(=C\c3ccc(C(=O)O)cc3)c3ccccc3C2=O)c1	18µM	?	0	?	0	0
CN(C)C(=O)c1ccc(/C=C/c2ccnc3ccccc23)cc1	?	-	-	15.8µM	-	-
CC1=NN(S(=O)(=O)c2ccc(C)cc2)C(=O)c2ccccc2O1	?	?	0	?	0	0
O=C(COc1ccccc1Cl)Nc1ccc2[nH]c(=O)[nH]c2c1	0	0	0	0	0	0
Cc1ccc(-c2nc3ccc(Br)cn3c2Cc2ccccc2)cc1	14.6µM	-	0	?	?	0
O=C(Nc1nc(-c2ccc(F)cc2)cs1)c1cccnc1	0	0	0	?	0	0
CCOC(=O)c1noc2ncnc(Nc3cc(Cl)c(OC)cc3OC)c12	0	-	-	0	-	-
NC(c1csc(Nc2nccc(C(F)(F)F)n2)n1)C1CCCCC1 (centres undefined)	?	-	?	12µM	21µM	21µM
O=C(C1CCN(S(=O)(=O)c2cccnc2)CC1)N1CCN(c2ccc(Cl)cc2)CC1	5.2µM	2.9µM	0	3.7µM	?	?
Cc1ccc(C(=O)NCCC(C)C)cc1NC(=O)c1nsc2ccccc12	16µM	-	-	?	-	-
Oc1ccc(C[C@H]2CNC(=S)N2CC2CCCN2C[C@H](Cc2ccc(O)cc2)N2C[C@H](Cc3ccccc3)N(CC3CCCCCC3)C2=S)cc1 (some centres undefined)	10.3µM	-	-65.8	4.11µM	0	0
SMILES	DT40 TDP1 CPT	ELG1 DNA repair	IL1B secr inh	DT40 TDP1 no CPT	HT1080 IDH1KD tx	HT1080-NT tox
CCCn1nc(C(=O)NNC(=O)c2cccc(C)c2)c2ccccc2c1=O	0	?	0	0	0	0
O=C(Nc1cccs1)Nc1cc(C(F)(F)F)ccc1Cl	?	-	-	16.4µM	-	-
Cc1ccc(/C=N/Nc2nc(N3CCCCC3)nc(N3CCCCC3)n2)o1	0	0	0	?	0	0
CN(Cc1cccc(Cl)c1Cl)C(=O)CCNC(=O)c1ccco1	0	0	0	0	0	0
Cc1oc(-c2ccccc2NC(=O)C2CCC2)nc1CNC(=O)c1cccc(C(F)(F)F)c1	0[9.04 µM]	-	-	0	-	-
O=C(Oc1ccccc1)c1cc(O)c(O)c(O)c1	21µM	-	0	23µM	?	?
CCc1ccc(C2C(C#N)=C(N)Oc3cc(N)ccc32)cc1 (centres undefined)	?	?	0	?	0	0
CC(=O)Nc1ccc(NS(=O)(=O)c2c(C(=O)N3CCC(C)CC3)c(C)n(C)c2C)cc1	0	-	-	0	-	-
CN(Cc1cccnc1)Cc1cn(C)nc1-c1ccc(Oc2ccccc2)cc1	?	0	0	18.4µM	0	0
O=C(O)c1ccc(CN2C(=O)c3cccc4c([N+](=O)[O-])ccc(c34)C2=O)cc1	15µM	?	-99	16µM	?	?
CC1Cc2ccccc2N1Cc1cccc([N+](=O)[O-])c1 (centres undefined)	0	0	0	0	0	0
C=CCc1ccc(OCCN2CCc3ccccc3C2)c(OC)c1	?	0	0	16µM	0	0
Cc1ccc(N=C/C(C(=O)C(F)(F)F)=C(\O)c2ccco2)cc1Cl	0	?	0	0	0	0
CCn1c(O)c(/C=C2\C=Nc3ccccc32)sc1=Nc1ccc(C)cc1	?	0	0	?	0	0
Cc1cccc(NC(=S)NCc2ccncc2)c1C	0	0	0	0	0	0
